# According to PubChem BioAssay (EPA / NIEHS):
# The source made the active and inactive calls. How the source made its calls: active means hit-call score of the fitted dose curve at least 0.9, where 1 is the maximum; inactive means score below 0.9.
# Tests used:
# [1] = ATG_EGR_CIS: Attagene CIS-FACTORIAL HepG2 Assay for human Early Growth Response 1 (EGR1) (AID 2282938); conditions: HepG2 Attagene CIS-FACTORIAL EGR reporter mRNA; actives raise or lower the signal
# Summary of the method: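 Read-out: fluorescent reporter-mRNA fragments resolved by capillary electrophoresis after RT-PCR, 24 h post-dose in transiently transfected HepG2. Endogenous transcription-factor activity reported via cis-element-regulated reporter units; gain or loss fitted relative to DMSO.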
# [2] = ATG_M_19_CIS: Attagene CIS-FACTORIAL HepG2 Assay for M19 Transcription Factor (Internal Marker) (AID 2282939); conditions: HepG2 Attagene CIS-FACTORIAL M19 internal marker reporter; actives raise or lower the signal
# Summary of the method: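 HepG2 cells transiently transfected with cis-regulated multiplexed reporter units, dosed 24 h. Reporter mRNA quantified by RT-PCR and capillary electrophoresis; internal background marker fitted bidirectionally versus DMSO.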
# [3] = ATG_ERE_CIS: Attagene CIS-FACTORIAL HepG2 Assay for Estrogen Response Element (ERE) (AID 2282940); conditions: HepG2 ERE cis-reporter, Attagene RNA transcript; actives raise or lower the signal
# Summary of the method: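 HepG2 cells transiently transfected with multiplexed cis-element reporter units, measuring endogenous transcription factor activity; ERE reporter mRNA quantified after 24 h exposure by RT-PCR, fluorescent labelling, HpaI digestion and capillary electrophoresis. Bidirectional change versus DMSO.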
# [4] = ATG_Ets_CIS: Attagene CIS-FACTORIAL HepG2 Assay for human Erythroblast Transformation Specific (ETS) (AID 2282941); conditions: HepG2 ETS cis-reporter transcription; AC50: actives raise or lower the signal unless noted; outcome: actives raise or lower the signal unless noted
# Summary of the method: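 Multiplexed reporter transcript profiling: HepG2, 24 h treatment, total RNA to cDNA, PCR, 6-FAM labelling, HpaI cut, capillary electrophoresis. Gain- or loss-of-signal fitted against DMSO.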
# [5] = biological target: Hepatocyte nuclear factor 3-beta (Homo sapiens) (UniProt Q9Y261); assay: ATG_FoxA2_CIS: Attagene CIS-FACTORIAL HepG2 Assay for human Forkhead box A2 (FOXA2) (AID 2282942); conditions: HepG2 cis-reporter transcription factor activity, 24 h; actives raise or lower the signal
# Summary of the method: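 Readout: fluorescent reporter transcripts resolved by capillary electrophoresis after RT-PCR. Transiently transfected HepG2, 24 h compound exposure, endogenous TF activity at cis promoter elements. Gain or loss of signal fitted relative to DMSO.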
# [6] = ATG_FoxO_CIS: Attagene CIS-FACTORIAL HepG2 Assay for human Forkhead box O (FoxO) (AID 2282943); conditions: HepG2 Attagene cis-reporter, FoxO element, mRNA; actives raise or lower the signal
# Summary of the method: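 Endogenous transcription factor activity read from multiplexed cis-promoter reporter transcripts in transiently transfected HepG2, 24 h after dosing. Reporter RNA measured via RT-PCR plus capillary electrophoresis of FAM-labeled products; gain or loss relative to DMSO.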
# [7] = ATG_GATA_CIS: Attagene CIS-FACTORIAL HepG2 Assay for human GATA Binding Protein (AID 2282944); conditions: HepG2 GATA cis-element reporter, Attagene multiplex mRNA; actives raise or lower the signal
# Summary of the method: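 HepG2 cells transiently transfected with multiplexed cis-element reporter units measure endogenous GATA activity; after 24 h compound exposure, reporter mRNA quantified by RT-PCR and capillary electrophoresis. Changes fitted in both directions vs DMSO.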
# [8] = biological target: Bile acid receptor (Homo sapiens) (UniProt Q96RI1); assay: ATG_IR1_CIS: Attagene CIS-FACTORIAL HepG2 Assay for human Nuclear Receptor Subfamily 1 Group H Member 4 (NR1H4), IR1 submotif (AID 2282946); conditions: IR1 reporter transcription, actives raise or lower the signal
# Summary of the method: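 HepG2 cells transiently transfected with multiplexed cis-element reporter units read endogenous transcription factor activity. After 24 h compound exposure, reporter mRNA was quantified by RT-PCR, fluorescent labelling, HpaI digestion and capillary electrophoresis; bidirectional fitting versus DMSO baseline.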
# [9] = ATG_GRE_CIS: Attagene CIS-FACTORIAL HepG2 Assay for human Glucocorticoid Response Elements (GRE) (AID 2282947); conditions: HepG2 GRE cis-reporter, Attagene multiplex mRNA; AC50: actives raise or lower the signal unless noted; outcome: actives raise or lower the signal unless noted
# Summary of the method: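 Reporter transcripts read by RT-PCR with capillary electrophoresis fluorescence after a 24 h chemical exposure of HepG2 cells transiently transfected with multiple cis-element reporter units. Gain or loss fitted against DMSO.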
# [10] = ATG_ISRE_CIS: Attagene CIS-FACTORIAL HepG2 Assay for human Interferon Regulatory Factor 1 (IRF1) binding to an Interferon-Stimulated Response Element (ISRE) (AID 2282948); conditions: HepG2 ISRE cis-reporter (Attagene), mRNA transcription readout; actives raise or lower the signal
# Summary of the method: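 Signal reflects induction or loss of ISRE-linked reporter mRNA in transiently transfected HepG2 cells after a 24 h treatment, detected by fluorescent RT-PCR fragments on capillary electrophoresis and normalised to DMSO.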
# [11] = ATG_M_32_CIS: Attagene CIS-FACTORIAL HepG2 Assay for M32 Transcription Factor (Internal Marker) (AID 2282949); conditions: HepG2 Attagene cis-factorial M32 reporter, mRNA; actives raise or lower the signal;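 further: background control marker of the multiplexed CIS panel rather than a real target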
# Summary of the method: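 HepG2 transfectants (cis-regulated reporter transcription units) dosed 24 h. Reporter mRNA by RT-PCR plus CE, analysed as gain or loss relative to DMSO.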
# [12] = ATG_M_06_CIS: Attagene CIS-FACTORIAL HepG2 Assay for M06 Transcription Factor (Internal Marker) (AID 2282950); conditions: HepG2 Attagene CIS-FACTORIAL M06 internal marker reporter; actives raise or lower the signal
# Summary of the method: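 Internal background marker within multiplexed cis-reporter HepG2 system. Cells transiently transfected, dosed 24 h; reporter mRNA measured by RT-PCR, HpaI digestion and capillary electrophoresis. Bidirectional fit relative to DMSO.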
# [13] = biological target: Hypoxia-inducible factor 1-alpha (Homo sapiens) (UniProt Q16665); assay: ATG_HIF1a_CIS: Attagene CIS-FACTORIAL HepG2 Assay for human Hypoxia Inducible Factor 1 (HIF1A) (AID 2282951); conditions: HepG2 Attagene cis-factorial HIF1a reporter transcription; actives raise or lower the signal
# Summary of the method: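 RT-PCR/capillary electrophoresis fluorescence readout of reporter transcripts from endogenous-TF-driven cis elements in transfected HepG2 cells, 24 h exposure; activity fitted in both directions against DMSO controls.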
# [14] = biological target: Hepatocyte nuclear factor 6 (Homo sapiens) (UniProt Q9UBC0); assay: ATG_HNF6_CIS: Attagene CIS-FACTORIAL HepG2 Assay for human Hepatocyte Nuclear Factor 6 (HNF6) (AID 2282952); conditions: HepG2 Attagene cis-factorial HNF6 reporter transcription; actives raise or lower the signal
# Summary of the method: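 Endogenous transcription factor activity in human HepG2 liver cells was captured through cis-regulated reporter constructs. After 24 h treatment, reporter mRNA was measured by RT-PCR with capillary electrophoresis, and activity was fitted in both directions relative to DMSO.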
# [15] = biological target: Heat shock factor protein 1 (Homo sapiens) (UniProt Q00613); assay: ATG_HSE_CIS: Attagene CIS-FACTORIAL HepG2 Assay for human Heat Shock Transcription Factor 1 (HSE) (AID 2282953); conditions: HepG2 HSE cis-reporter, Attagene RNA transcription; actives raise or lower the signal
# Summary of the method: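 HepG2 cells transfected with cis-promoter reporter units sensing endogenous transcription factor activity; reporter mRNA quantified 24 h post-dose by RT-PCR and capillary electrophoresis of 6-FAM-labelled products. Bidirectional fitting against DMSO.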
# [16] = ATG_MRE_CIS: Attagene CIS-FACTORIAL HepG2 Assay for human Metal Responsive Element (MRE) (AID 2282954); conditions: HepG2 MRE cis-reporter transcription, Attagene multiplex; actives raise or lower the signal
# Summary of the method: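 Endogenous MRE-dependent transcription read as reporter mRNA in transiently transfected human HepG2 cells at 24 h. RNA reverse-transcribed, PCR-amplified, labelled and resolved by capillary electrophoresis; gain or loss relative to DMSO.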
# [17] = ATG_PBREM_CIS: Attagene CIS-FACTORIAL HepG2 Assay for human Phenobarbital-responsive Enhancer Module (PBREM) (AID 2282955); conditions: HepG2 PBREM cis-reporter, Attagene multiplexed transcription; actives raise or lower the signal
# Summary of the method: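 Reporter mRNA read by RT-PCR, 6-FAM primer extension, HpaI digestion and capillary electrophoresis. Transfected HepG2 cells, 24 h compound exposure. Gain or loss of signal fitted bidirectionally relative to DMSO baseline.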
# [18] = biological target: Paired box protein Pax-6 (Homo sapiens) (UniProt P26367); assay: ATG_Pax6_CIS: Attagene CIS-FACTORIAL HepG2 Assay for human Paired Box 6 (PAX6) (AID 2282956); conditions: HepG2 CIS-FACTORIAL PAX6 reporter transcription, RNA readout; actives raise or lower the signal
# Summary of the method: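 Values derive from bidirectional curve fitting of reporter mRNA signal relative to DMSO. HepG2 cells bearing transfected cis-regulated MRTUs were exposed for 24 h; transcripts were read by RT-PCR and capillary electrophoresis.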
# [19] = ATG_PXRE_CIS: Attagene CIS-FACTORIAL HepG2 Assay for human Pregnane X Receptor Element (PXRE) (AID 2282957); conditions: HepG2 Attagene CIS-FACTORIAL PXRE reporter, mRNA; actives raise or lower the signal
# Summary of the method: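 Endogenous transcription factor activity in HepG2 was gauged through induction of reporter mRNA driven by a cis-regulating promoter element, sampled 24 h post-treatment. Activity was fitted in both directions against DMSO negative control.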
# [20] = ATG_GLI_CIS: Attagene CIS-FACTORIAL HepG2 Assay for human Zinc Finger Protein GLI1 (AID 2282945); conditions: HepG2, Attagene cis-factorial reporter mRNA, GLI element; actives raise or lower the signal
# Summary of the method: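 Bidirectional curve fits relative to DMSO, using reporter mRNA levels from RT-PCR plus capillary electrophoresis. Cells were HepG2 transiently carrying cis-regulated reporter constructs, harvested 24 h after dosing.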
# Sequence of Bile acid receptor (Homo sapiens) (Q96RI1 whole entry, looked up): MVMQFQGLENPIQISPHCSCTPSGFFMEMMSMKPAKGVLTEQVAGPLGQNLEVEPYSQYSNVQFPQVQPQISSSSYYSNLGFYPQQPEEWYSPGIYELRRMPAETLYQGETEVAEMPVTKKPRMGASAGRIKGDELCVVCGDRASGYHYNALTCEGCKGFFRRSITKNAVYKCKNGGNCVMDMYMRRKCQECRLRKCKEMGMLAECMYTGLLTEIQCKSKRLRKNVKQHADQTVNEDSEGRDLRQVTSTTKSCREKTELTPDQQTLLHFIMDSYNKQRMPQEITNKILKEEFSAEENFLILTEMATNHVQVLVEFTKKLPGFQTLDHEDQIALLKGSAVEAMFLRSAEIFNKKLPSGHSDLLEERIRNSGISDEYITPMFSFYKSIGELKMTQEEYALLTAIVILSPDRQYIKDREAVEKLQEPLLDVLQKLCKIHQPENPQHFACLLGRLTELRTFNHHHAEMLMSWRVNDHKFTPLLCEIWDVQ
# Sequence of Hepatocyte nuclear factor 3-beta (Homo sapiens) (Q9Y261 whole entry, looked up): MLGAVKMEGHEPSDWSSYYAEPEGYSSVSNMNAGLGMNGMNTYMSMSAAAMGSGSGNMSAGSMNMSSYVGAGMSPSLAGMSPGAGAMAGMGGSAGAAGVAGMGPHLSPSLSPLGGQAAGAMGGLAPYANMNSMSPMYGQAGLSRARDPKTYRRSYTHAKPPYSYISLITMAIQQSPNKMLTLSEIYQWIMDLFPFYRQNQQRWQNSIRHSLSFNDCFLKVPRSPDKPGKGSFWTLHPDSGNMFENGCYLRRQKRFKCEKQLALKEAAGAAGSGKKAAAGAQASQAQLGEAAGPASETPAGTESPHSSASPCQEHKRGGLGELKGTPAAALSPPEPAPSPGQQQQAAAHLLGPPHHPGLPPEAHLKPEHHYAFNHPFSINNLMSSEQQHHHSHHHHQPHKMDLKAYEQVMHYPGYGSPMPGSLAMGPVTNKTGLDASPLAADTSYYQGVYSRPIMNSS
# Sequence of Heat shock factor protein 1 (Homo sapiens) (Q00613 whole entry, looked up): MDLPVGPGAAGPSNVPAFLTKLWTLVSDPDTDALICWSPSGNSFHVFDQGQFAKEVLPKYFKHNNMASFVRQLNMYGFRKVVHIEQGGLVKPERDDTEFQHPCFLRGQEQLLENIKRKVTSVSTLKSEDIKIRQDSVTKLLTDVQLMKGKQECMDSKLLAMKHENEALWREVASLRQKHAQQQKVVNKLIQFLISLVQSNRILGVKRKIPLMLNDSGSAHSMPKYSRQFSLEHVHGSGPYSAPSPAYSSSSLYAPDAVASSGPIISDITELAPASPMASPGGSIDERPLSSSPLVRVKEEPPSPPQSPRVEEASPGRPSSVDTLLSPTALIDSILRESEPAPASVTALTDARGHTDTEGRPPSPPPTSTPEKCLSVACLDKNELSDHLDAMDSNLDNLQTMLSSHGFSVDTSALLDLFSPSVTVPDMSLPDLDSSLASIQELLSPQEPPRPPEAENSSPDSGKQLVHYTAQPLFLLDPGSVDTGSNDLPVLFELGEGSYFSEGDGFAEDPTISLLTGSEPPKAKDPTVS
# Sequence of Hepatocyte nuclear factor 6 (Homo sapiens) (Q9UBC0 whole entry, looked up): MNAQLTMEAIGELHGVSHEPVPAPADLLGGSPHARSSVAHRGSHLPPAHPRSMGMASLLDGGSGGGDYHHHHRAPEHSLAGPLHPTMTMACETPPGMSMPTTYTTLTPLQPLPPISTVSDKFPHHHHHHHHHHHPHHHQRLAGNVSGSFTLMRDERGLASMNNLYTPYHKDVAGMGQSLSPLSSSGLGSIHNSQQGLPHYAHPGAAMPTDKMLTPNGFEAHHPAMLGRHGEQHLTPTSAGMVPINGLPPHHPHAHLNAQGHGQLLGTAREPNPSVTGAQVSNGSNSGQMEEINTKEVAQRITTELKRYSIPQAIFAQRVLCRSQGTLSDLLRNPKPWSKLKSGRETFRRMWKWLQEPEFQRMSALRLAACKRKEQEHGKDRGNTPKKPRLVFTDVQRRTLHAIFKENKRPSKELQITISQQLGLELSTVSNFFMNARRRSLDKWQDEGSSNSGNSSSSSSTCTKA
# Sequence of Paired box protein Pax-6 (Homo sapiens) (P26367 whole entry, looked up): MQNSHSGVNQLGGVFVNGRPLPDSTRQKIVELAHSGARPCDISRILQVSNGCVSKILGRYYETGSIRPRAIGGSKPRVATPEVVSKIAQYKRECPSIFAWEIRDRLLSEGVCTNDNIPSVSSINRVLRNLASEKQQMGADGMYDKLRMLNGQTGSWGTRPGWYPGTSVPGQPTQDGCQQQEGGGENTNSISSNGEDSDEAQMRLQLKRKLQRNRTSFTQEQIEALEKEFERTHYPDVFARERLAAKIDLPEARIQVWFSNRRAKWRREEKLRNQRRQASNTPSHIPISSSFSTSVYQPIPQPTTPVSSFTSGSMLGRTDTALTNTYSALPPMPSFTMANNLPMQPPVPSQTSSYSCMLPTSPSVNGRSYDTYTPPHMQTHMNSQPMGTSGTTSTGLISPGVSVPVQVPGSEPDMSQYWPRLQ
# Sequence of Hypoxia-inducible factor 1-alpha (Homo sapiens) (Q16665 whole entry, looked up): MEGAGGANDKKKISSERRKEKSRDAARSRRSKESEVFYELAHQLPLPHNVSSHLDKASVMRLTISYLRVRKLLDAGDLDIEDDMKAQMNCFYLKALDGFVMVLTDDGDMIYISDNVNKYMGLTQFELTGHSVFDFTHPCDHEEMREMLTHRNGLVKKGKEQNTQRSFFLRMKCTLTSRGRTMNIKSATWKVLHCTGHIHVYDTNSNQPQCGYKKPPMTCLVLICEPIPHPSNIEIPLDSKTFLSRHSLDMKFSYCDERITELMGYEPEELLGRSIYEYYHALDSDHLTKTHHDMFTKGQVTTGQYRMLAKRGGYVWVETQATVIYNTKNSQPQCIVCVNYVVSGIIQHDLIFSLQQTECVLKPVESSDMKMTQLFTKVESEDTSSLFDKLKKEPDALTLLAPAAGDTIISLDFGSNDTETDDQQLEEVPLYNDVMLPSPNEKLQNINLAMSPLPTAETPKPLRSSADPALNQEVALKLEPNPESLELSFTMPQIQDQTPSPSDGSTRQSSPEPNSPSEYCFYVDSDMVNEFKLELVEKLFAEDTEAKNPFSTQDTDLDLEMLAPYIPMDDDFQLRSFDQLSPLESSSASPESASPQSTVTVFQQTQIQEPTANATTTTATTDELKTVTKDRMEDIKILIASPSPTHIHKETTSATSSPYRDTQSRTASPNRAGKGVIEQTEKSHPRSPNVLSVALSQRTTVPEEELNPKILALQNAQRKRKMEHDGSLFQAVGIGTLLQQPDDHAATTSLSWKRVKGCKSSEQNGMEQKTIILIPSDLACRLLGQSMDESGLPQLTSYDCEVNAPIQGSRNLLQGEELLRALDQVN
structure (smiles),measurement,setting,value
O=C1c2ccccc2C(=O)c2c(O)c(O)cc(O)c21,outcome,[1],inactive
same,outcome,[2],inactive
same,AC50,[3],2.42 µM (active)
same,outcome,[4],inactive
same,outcome,[5],inactive
same,outcome,[6],inactive
same,outcome,[7],inactive
same,outcome,[8],inactive
same,outcome,[9],inactive
same,outcome,[10],inactive
same,outcome,[11],inactive
same,outcome,[12],inactive
same,outcome,[13],inactive
same,outcome,[14],inactive
same,outcome,[15],inactive
same,outcome,[16],inactive
same,outcome,[17],inactive
same,outcome,[18],inactive
same,AC50,[19],26.6 µM (active)
CC1CNCC(C)O1 (stereo not given),outcome,[1],inactive
same,outcome,[2],inactive
same,outcome,[3],inactive
same,outcome,[4],inactive
same,outcome,[5],inactive
same,outcome,[6],inactive
same,outcome,[7],inactive
same,outcome,[20],inactive
same,outcome,[9],inactive
same,outcome,[11],inactive
same,outcome,[12],inactive
same,outcome,[13],inactive
same,outcome,[14],inactive
same,outcome,[15],inactive
same,outcome,[16],inactive
same,outcome,[18],inactive
same,outcome,[19],inactive
FC(F)(F)C(F)(F)C(F)(F)Br,outcome,[1],inactive
same,outcome,[2],inactive
same,outcome,[3],inactive
same,outcome,[4],inactive
same,outcome,[5],inactive
same,outcome,[6],inactive
same,outcome,[7],inactive
same,outcome,[20],inactive
same,outcome,[9],inactive
same,outcome,[10],inactive
same,outcome,[11],inactive
same,outcome,[12],inactive
same,outcome,[13],inactive
same,outcome,[14],inactive
same,outcome,[16],inactive
same,outcome,[17],inactive
same,outcome,[18],inactive
same,outcome,[19],inactive
O=C1Cc2ccccc2N1c1c(Cl)cccc1Cl,outcome,[1],inactive
same,outcome,[2],inactive
same,AC50,[3],6.29 µM (active)
same,outcome,[4],inactive
same,outcome,[5],inactive
same,outcome,[6],inactive
same,outcome,[7],inactive
same,outcome,[20],inactive
same,AC50,[8],100 µM (active)
same,outcome,[9],inactive
same,outcome,[11],inactive
same,outcome,[12],inactive
same,AC50,[13],75.3 µM (active)
same,AC50,[15],130 µM (active)
same,AC50,[16],91.5 µM (active)
same,AC50,[17],1.23 µM (active)
same,outcome,[18],inactive
same,AC50,[19],0.484 µM (active)
CCCCCCCC(OC)OC,outcome,[1],inactive
same,outcome,[2],inactive
same,outcome,[3],inactive
same,outcome,[4],inactive
same,outcome,[5],inactive
same,outcome,[6],inactive
same,outcome,[7],inactive
same,outcome,[20],inactive
same,outcome,[8],inactive
same,outcome,[9],inactive
same,outcome,[11],inactive
same,outcome,[12],inactive
same,outcome,[13],inactive
same,outcome,[14],inactive
same,outcome,[16],inactive
same,outcome,[17],inactive
same,outcome,[18],inactive
same,outcome,[19],inactive
